Among the data in PubChem BioAssay (NCI) are growth values, retold here.

Test in all cases: NCI-60 one-dose screen, 48 h (100 = growth as untreated, 0 = no growth, -100 = all killed)
The test system of test [1] is DU-145 prostate. The settings on record: 10 µM unless noted.
The test system of test [2] is K-562 leukemia. The settings on record: 10 µM unless noted.
In test [3] the test system is MALME-3M melanoma. The settings on record: 10 µM unless noted.
Test [4] concerns MDA-MB-231 breast. Conditions: 10 µM unless noted.
Test [5] relates to RXF 393 renal. The settings on record: 10 µM unless noted.
For test [6], the system named is SF-268 CNS. The settings on record: 10 µM unless noted.
For test [7], the system named is SF-295 CNS. Conditions: 10 µM unless noted.
The test system of test [8] is SF-539 CNS. Conditions: 10 µM unless noted.
Test [9] concerns UACC-257 melanoma. Conditions: 10 µM.
For test [10], the system named is M14 melanoma. Conditions: 10 µM unless noted.

The panel holds about 83,000 compounds, 20% with a hit somewhere; the sample as a whole holds those more often.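 Plates (96-well) were seeded with cells, treated with compound at one concentration, and incubated for 48 hours before percent growth was determined.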 Values without a mark were called inactive. The source made the active and inactive calls. The calls were made as follows: active = growth percent below 10; inactive = the rest.

Consider `Nc1c(C(=O)Nc2cccc(C(F)(F)F)c2)sc2nc3c(cc12)CCCCCC3`, for which the growth in test [1] is 20.8%; in [2], 17%; in test [3] it was -20.6% (active); in test [4] it was -12.9% (active); in test [5] it was -49.1% (active); in [6], 12.7%. Moreover, the growth in test [7] was 2.51% (active); in test [8], -86.9% (active); in [9], 7.85% (active); in test [10] it was 47.1%.

Consider `COC1=CC(c2ccc[nH]2)=N/C1=C\c1[nH]c(C)c(C(=O)CCCCC(=O)Oc2ccc3c(c2)CCC2C3CC[C@]3(C)[C@@H](O)CC[C@@H]23)c1C` (stereo not given in full), for which the growth was 30.6% in test [1]; 13.6% in [2]; 80.1% in [3]; 10.9% in test [4]; 62.4% in test [5]; 44.6% in [6]. Also, the growth in test [7] was 80.8%; in test [8], 65.9%; in test [9], 103%; in test [10], 60%.

With `C[C@]12CC[C@@H]3c4cc(O)c(O)cc4CC[C@H]3[C@@H]1CC[C@@H]2O`, the growth is 39.1% in [1]; 7.32% (active) in test [2]; 16.8% in test [3]; 48.1% in test [4]; 28.7% in [5]; 46.7% in test [6]. Moreover, the growth was 35% in test [7], -1.85% (active) in test [8], 31.2% in test [9] and 23.4% in [10].

`COc1cccc(NC(=O)c2sc3nc4c(cc3c2N)CCCC4)c1`: the growth in test [1] was 13%; in test [2] it was 12.2%; in test [3], 17%; in test [4] it was 51.9%; in [5] it was 7.62% (active); in [6], 49.5%. In addition, the growth in [7] was 35.4%; in test [8], -12.8% (active); in test [9], 64.5%; in test [10], 16.6%.

For `COc1cc(C2C=C(C)N=C3SC=C(C)N32)cc(OC)c1OC` (stereo not given), the growth in [1] is -26.7% (active); in [2], 2.16% (active); in [3], -54% (active); in [4] it was -23.5% (active); in test [5], -89.7% (active); in test [6], -16.9% (active). For the same compound, the growth is -1.7% (active) in test [7], -40.4% (active) in test [8], -38.9% (active) in test [9] and -52.5% (active) in [10].

With `CCCCCc1c(C)[nH]c(/C=c2\[nH]/c(=C3/C=c4ccccc4=N3)cc2OC)c1C`, the growth in test [1] is 5.25% (active); in test [2], -9.81% (active); in [3], -65% (active); in test [4] it was -80.5% (active); in [5] it was -46.7% (active); in test [6], -38.3% (active). Also, the growth in test [7] is -60.2% (active); in [8], -67.1% (active); in test [9], -42.4% (active); in test [10], -81.6% (active).

With `COc1ccc(/C=N/NC(=O)Cn2c(Cc3cccc4ccccc34)nc3ccccc32)cc1`, the growth in test [1] is 105%; in test [2], 89.4%; in test [3] it was 92.4%; in test [4] it was 91.2%; in test [5] it was 109%; in test [6], 95.6%. Also, the growth in test [7] was 88.9%; in test [8], 90.7%; in [9], 99.4%; in test [10], 105%.

Turning to `CCN(CC)P(=O)(N(CC)CC)N(CCCSC/C=C(\C)CC/C=C(\C)CCC=C(C)C)CCCN1CCN(C)CC1`, the growth in [1] is 106%; in test [2], 71.8%; in [3], 98.7%; in test [4] it was 111%; in [5], 91.3%; in [6], 102%. Further, the growth is 96.4% in [7], 106% in test [8], 110% in test [9] and 107% in test [10].

With `O=S(=O)(NCCCNc1nccc(-c2c(-c3ccccc3)nc3sccn23)n1)c1ccc(F)cc1`, the growth in test [1] is 44.8%; in [2] it was 26.4%; in [3], 67.9%; in test [4], 58.4%; in test [5], 47.2%; in test [6] it was 51%. Besides, the growth in test [7] is 29.8%; in test [8] it was 82%; in test [9], 71.3%; in test [10] it was 35%.

Consider `Cc1cc(-c2ccccc2)c(C)n1Cc1ccc(Cl)cc1`, for which the growth in [1] was 86.6%; in [2] it was 13%; in [3], 59.4%; in test [4] it was 67%; in test [5] it was 61.4%; in [6], 58.5%. The growth was 39.7% in [7], 39.4% in test [8], 48.4% in test [9] and 17.7% in [10].

As for `COc1ccc(/C=C/C(=O)c2cc(OC)c(OC)c(OC)c2)cc1OCc1cn(Cc2ccc(F)cc2)nn1`, the growth was 59.3% in test [1]; 7.36% (active) in test [2]; 92.1% in [3]; 81.8% in test [4]; 72.2% in [5]; 79.3% in test [6]. In addition, the growth in test [7] is 68.4%; in [8], 6.59% (active); in test [9], 98.3%; in [10] it was 87.7%.

Regarding `COc1ccc(-c2nc3sccn3c2-c2ccnc(NCCCNS(=O)(=O)c3ccc(F)cc3)n2)cc1`, the growth is 10.9% in test [1]; 14.2% in test [2]; 12.7% in test [3]; 43.2% in test [4]; 52.9% in [5]; 17.2% in test [6]. For the same compound, the growth is 12.9% in test [7], 28.4% in test [8], 26.1% in test [9] and 12.4% in test [10].

Turning to `CNC(=O)Cc1nc(-c2cccc(NS(=O)(=O)c3c(F)cccc3F)c2F)c(-c2ccnc(Nc3ccccc3)n2)s1`, the growth in test [1] was 79.5%; in test [2] it was 20.5%; in test [3] it was 0.396% (active); in [4], -14.3% (active); in test [5], -6.63% (active); in [6], 54.9%. The growth in test [7] was 101%; in [8] it was 68.9%; in [9], 7.77% (active); in test [10], 2.35% (active).

For `COc1ccc(C(=O)/C=C/c2cccc([N+](=O)[O-])c2)c(OC)c1`, the growth in test [1] is 25.3%; in test [2], 8.25% (active); in test [3] it was 70.5%; in test [4], 34.7%; in test [5], -33.8% (active); in test [6], 25%. The growth was 35.5% in test [7], 8.09% (active) in test [8], 66.4% in test [9] and 30.6% in test [10].
